Experiment [1] can be described thus: NCI Yeast Anticancer Drug Screen. Data for the rad50 strain (AID 155).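 Also: 0% = growth of vehicle-only cultures of the same strain.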 The settings on record: S. cerevisiae rad50 strain growth inhibition; at 50.0 µM; stronger effect = higher value. The procedure, abridged: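 Yeast carrying a defined DNA repair defect were exposed to test compounds, and growth was compared with vehicle-treated controls to give percent inhibition.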

Experiment [2] can be described thus: NCI Yeast Anticancer Drug Screen. Data for the mec2-1 strain (AID 157). To be noted: S. cerevisiae mec2-1 strain, at 50.0 µM, stronger effect = higher value. The procedure, abridged: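 Mutant yeast (mec2-1) grown with compound; growth inhibition relative to vehicle control reported.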
Experiment [3] is described as follows: NCI Yeast Anticancer Drug Screen. Data for the sgs1 mgt1 strain (AID 161).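 Also: 0% = growth of cultures given vehicle only.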 To be noted: S. cerevisiae sgs1 mgt1 strain, at 50.0 µM, stronger effect = higher value. Put shortly: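 This yeast growth screen uses a strain with defined DNA-repair lesions; compound-treated growth is compared with vehicle-treated growth.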
The nature of experiment [4]: NCI Yeast Anticancer Drug Screen. Data for the cln2 rad14 strain (AID 165).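 Also: 0% = growth equal to vehicle treated cultures.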 The settings on record: S. cerevisiae cln2 rad14 strain, at 50.0 µM, stronger effect = higher value. The procedure, abridged:
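Readout is yeast growth inhibition versus vehicle-treated controls, using a strain with cln2 and rad14 alterations exposed to compound.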

A short description of experiment [5]: NCI Yeast Anticancer Drug Screen. Data for the bub3 strain (AID 167). To be noted: S. cerevisiae bub3 mutant strain, at 50.0 µM, stronger effect = higher value. The procedure, abridged:
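Compounds were applied to a genetically altered yeast strain carrying a cell-cycle control defect. Growth inhibition was scored against vehicle-treated controls.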

A short description of experiment [6]: NCI Yeast Anticancer Drug Screen. Data for the mlh1 rad18 strain (AID 175). The settings on record: S. cerevisiae mlh1 rad18 strain growth inhibition; at 50.0 µM; stronger effect = higher value. Put shortly:
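Genetically defined yeast (DNA repair-deficient) exposed to compounds; growth inhibition determined relative to vehicle.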

The structures appear in SMILES notation. The panel holds about 79,000 compounds, 15% with a hit somewhere; the sample as a whole holds those more often. A number with no mark means an inactive call. Calls of active or inactive are those of the source. Rule as the data show it: active = growth inhibition above about 70%; inactive = the rest.

Among the data in PubChem BioAssay (NCI) are growth inhibition values, retold here.

For `CCOCCOC(=O)C1CCCC1=O` (centres undefined), the growth inhibition in experiment [1] is -5.25%; in experiment [2], -11.3%; in experiment [3], -34.9%; in experiment [4], -10.1%; in experiment [5] it was -11.2%; in experiment [6] it was -8.45%.

For `O=C(CCCCl)c1ccccc1`, the growth inhibition is 0.75% in experiment [1]; -4% in experiment [2]; -18.1% in experiment [3]; 2.35% in experiment [4]; -7.1% in experiment [5]; -2.6% in experiment [6].

Regarding `CC1(C)OC2COC3(CO)OC(C)(C)OC3C2O1` (centres undefined), the growth inhibition in experiment [1] is -2.2%; in experiment [2] it was 20.6%; in experiment [3], 15.4%; in experiment [4], -65.5%; in experiment [5], 15.2%; in experiment [6] it was 17.4%.

Take `CCOC(=O)N1OC2C=CC1CC2` (centres undefined): the growth inhibition is -7.45% in experiment [1]; -9.45% in experiment [2]; -12.1% in experiment [3]; 11.8% in experiment [4]; 3.45% in experiment [5]; 15.1% in experiment [6].

On to `CC(C)Oc1c(O)c2c3c(oc(=O)n3C=CC2c2ccccc2)c1OC(C)C` (centres undefined), for which the growth inhibition in experiment [1] was 86.8% (active); in experiment [2], 86.9% (active); in experiment [3] it was 88.2% (active); in experiment [4], 86.6% (active); in experiment [5], 85.5% (active); in experiment [6], 82.3% (active).

Regarding `N#CCCn1nc(SC2CCCCC2)c(=O)[nH]c1=O`, the growth inhibition in experiment [1] is -4.05%; in experiment [2], 1.95%; in experiment [3], 2.45%; in experiment [4], 32.3%; in experiment [5] it was 4.75%; in experiment [6], 4.3%.

For the compound `CN(C)CC1=C(O)c2ccccc2C(=O)C1=O`, the growth inhibition was -0.25% in experiment [1]; -1.2% in experiment [2]; 1.1% in experiment [3]; 13.7% in experiment [4]; 31.6% in experiment [5]; -4.2% in experiment [6].

Turning to `CSc1c(C#N)c(N)n2c1C(=O)N(c1ccccc1)C2=S`, the growth inhibition in experiment [1] was -52.7%; in experiment [2] it was 25.6%; in experiment [3], -26.9%; in experiment [4], 20.1%; in experiment [5], 26.1%; in experiment [6], -4.8%.

For `CSC(=NNC(N)=O)SC`, the growth inhibition in experiment [1] is 4.4%; in experiment [2] it was -2.8%; in experiment [3], 1.2%; in experiment [4], -14.2%; in experiment [5], -9.7%; in experiment [6], 5.4%.

`COC(=O)c1cccc(C(=O)CC(=O)c2ccccc2)c1`: the growth inhibition in experiment [1] is 18.6%; in experiment [2], 12.7%; in experiment [3], 8.1%; in experiment [4], 12.3%; in experiment [5], 11.2%; in experiment [6] it was 11.6%.

Take `C/C(=N\NC(=S)N1CCC(c2ccccc2)CC1)c1ccccn1`: the growth inhibition in experiment [1] is -24.3%; in experiment [2], 3.95%; in experiment [3], 0.25%; in experiment [4], -22.4%; in experiment [5], 4.65%; in experiment [6] it was 13.8%.

With `CC(=O)CC(C)=NCCCCN=C(C)CC(C)=O`, the growth inhibition is -12.6% in experiment [1]; -29.1% in experiment [2]; 5.55% in experiment [3]; 5.35% in experiment [4]; -25.2% in experiment [5]; -17.3% in experiment [6].

On to `O=c1[nH]c2c(Br)cccc2c2ccccc12`, for which the growth inhibition in experiment [1] is 43.1%; in experiment [2], 3.85%; in experiment [3], 11.8%; in experiment [4], -30.9%; in experiment [5], -14.5%; in experiment [6] it was 17.5%.

Take `CCNCc1cc(Nc2cc(C)nc(/N=C(\N)Nc3ccc(Cl)c(Cl)c3)n2)ccc1OC`: the growth inhibition was 98.8% (active) in experiment [1]; 99% (active) in experiment [2]; 99.3% (active) in experiment [3]; 97.5% (active) in experiment [4]; 98.2% (active) in experiment [5]; 98.4% (active) in experiment [6].

Regarding `CCOc1ncnc2ccc(Cl)cc12`, the growth inhibition was -8.65% in experiment [1]; -3.7% in experiment [2]; -4.45% in experiment [3]; -18.1% in experiment [4]; 0.65% in experiment [5]; 0% in experiment [6].

Regarding `O=C1CC(c2ccccc2)S(=O)(=O)c2ccccc2N1` (centres undefined), the growth inhibition is -13.6% in experiment [1]; -8.5% in experiment [2]; 1.5% in experiment [3]; 10.2% in experiment [4]; 11.3% in experiment [5]; 1.45% in experiment [6].

Consider `CCOC(=O)CCCC(=O)N(CC(=O)OCC)Cc1ccccc1`, for which the growth inhibition in experiment [1] is 2.6%; in experiment [2] it was 12.1%; in experiment [3], 13.2%; in experiment [4], -4.9%; in experiment [5], 5%; in experiment [6], -5.85%.

As to `O=C(Cc1ccccc1)NN1C(=O)/C(=C\c2ccccc2O)SC1=Nc1ccccc1`, the growth inhibition in experiment [1] is 1.15%; in experiment [2] it was -6.3%; in experiment [3], 31.4%; in experiment [4], 13.5%; in experiment [5], -6.95%; in experiment [6] it was 7.25%.

Take `Cc1ccc(S(=O)(=O)Nc2ccc3nc(C)oc3c2)cc1`: the growth inhibition in experiment [1] was 26.4%; in experiment [2], -18.1%; in experiment [3], 44.1%; in experiment [4], 14.7%; in experiment [5], 45%; in experiment [6], 17%.

For the compound `CC(=O)NCC1(c2ccccc2)CCN(Cc2ccccc2)CC1`, the growth inhibition was -6.8% in experiment [1]; -17.3% in experiment [2]; -11.7% in experiment [3]; 5.7% in experiment [4]; -17% in experiment [5]; -14.2% in experiment [6].

On to `COc1ccc(N=Cc2c(O)c(O)c(C(C)C)c3cc(C)c(-c4c(C)cc5c(C(C)C)c(O)c(O)c(C=Nc6ccc(OC)cc6)c5c4O)c(O)c23)cc1`, for which the growth inhibition in experiment [1] is 2.2%; in experiment [2] it was 1.75%; in experiment [3] it was -12.2%; in experiment [4], -18.4%; in experiment [5] it was -5.75%; in experiment [6], -6.2%.

`CC(NNC(=O)c1ccncc1)c1ccc(Cl)cc1Cl` (centres undefined): the growth inhibition is -19.9% in experiment [1]; 9.15% in experiment [2]; -21.6% in experiment [3]; 22.6% in experiment [4]; 13.8% in experiment [5]; -16.1% in experiment [6].

Turning to `CCCCNC(=O)C(CCCC)C(CCC)(CCC)CCCC` (centres undefined), the growth inhibition in experiment [1] is -21.4%; in experiment [2], -13%; in experiment [3], -16.5%; in experiment [4] it was -35.8%; in experiment [5] it was 55.3%; in experiment [6] it was 3.55%.

Take `COc1ccc(C(=O)c2ccc(Cl)s2)cc1`: the growth inhibition in experiment [1] is 8.4%; in experiment [2], -4.85%; in experiment [3], 22.4%; in experiment [4], -13.2%; in experiment [5], 21%; in experiment [6], 5.1%.
